# Out of some 5,500 compounds screened, about 2,000 (36%) were called active. About 18% were inconclusive and are not listed. The list shows a part of the results. Unmarked numbers belong to inactive results. Rule as the data show it: active = normalized growth mostly below about 0.91 (no sharp cut-off); inconclusive = no clear call, values can overlap the other calls; inactive = mostly above about 0.92.
# Experiment: chemical genetic growth profiling, strain panel (AID 1159580);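 also: tested at 20 µM; growth read once vehicle control cultures reached saturation at 30 °C; 1 = growth at the plate median or of vehicle wells; lower values mean less growth of the strain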
# Settings: S. cerevisiae deletion strains, growth OD
# [1] = locus YAL040C, strain CLN3, active compounds read low
# [2] = locus YDR363W, strain ESC2, active compounds read low
# [3] = locus YER002W, strain NOP16, active compounds read low
# [4] = locus YJR075W, strain HOC1, active compounds read low
# [5] = locus YMR307W, strain GAS1, active compounds read low
# [6] = locus YNL175C, strain NOP13, active compounds read low
# [7] = locus YNL197C, strain WHI3, active compounds read low
# [8] = locus YNL224C, strain SQS1, active compounds read low
# [9] = locus YOR083W, strain WHI5 (second series), active compounds read low
# [10] = locus YPL241C, strain CIN2, active compounds read low
smiles,measurement,setting,value
COc1ccc(NC(=O)/C=C/c2ccc(Cl)cc2)cc1,normalized growth,"locus YAL013W, strain DEP1, active compounds read low",0.992
same,normalized growth,[1],0.958
same,normalized growth,"locus YCL061C, strain MRC1 (second series), active compounds read low",1
same,normalized growth,"locus YDR150W, strain NUM1, active compounds read low",1
same,normalized growth,[2],1.01
same,normalized growth,[3],0.956
same,normalized growth,"locus YGR229C, strain SMI1, active compounds read low",0.986
same,normalized growth,[4],0.98
same,normalized growth,[5],1.02
same,normalized growth,[6],0.966
same,normalized growth,[7],0.977
same,normalized growth,[8],1
same,normalized growth,[9],0.961
same,normalized growth,[10],1.01
COC(=S)Nc1cc(Cl)cc(Cl)c1,normalized growth,"locus YAR019C, strain CDC15, active compounds read low",0.938
same,normalized growth,"locus YBL105C, strain PKC1, active compounds read low",0.94
same,normalized growth,"locus YBR135W, strain CKS1, active compounds read low",0.935
same,normalized growth,"locus YBR136W, strain MEC1, active compounds read low",0.94
same,normalized growth,"locus YBR160W, strain CDC28, active compounds read low",0.935
same,normalized growth,"locus YDL017W, strain CDC7, active compounds read low",0.938
same,normalized growth,"locus YDL028C, strain MPS1, active compounds read low",0.939
same,normalized growth,"locus YDL101C, strain DUN1, active compounds read low",0.949
same,normalized growth,"locus YDL108W, strain KIN28, active compounds read low",0.943
same,normalized growth,"locus YDL132W, strain cdc53, active compounds read low",0.95
same,normalized growth,"locus YDL214C, strain PRR2, active compounds read low",0.702
same,normalized growth,"locus YDR052C, strain DBF4, active compounds read low",0.935
same,normalized growth,"locus YDR054C, strain cdc34, active compounds read low",0.959
same,normalized growth,"locus YDR226W, strain ADK1, active compounds read low",0.921
same,normalized growth,"locus YDR477W, strain SNF1, active compounds read low",0.685 (active)
same,normalized growth,"locus YER123W, strain YCK3, active compounds read low",0.608 (active)
same,normalized growth,"locus YER133W, strain GLC7, active compounds read low",0.559 (active)
same,normalized growth,"locus YFL009W, strain cdc4, active compounds read low",0.912
same,normalized growth,"locus YFL029C, strain CAK1, active compounds read low",0.919
same,normalized growth,"locus YFR003C, strain YPI1, active compounds read low",0.941
same,normalized growth,"locus YFR019W, strain FAB1, active compounds read low",0.828
same,normalized growth,"locus YFR028C, strain CDC14, active compounds read low",0.966
same,normalized growth,"locus YGR040W, strain KSS1, active compounds read low",0.662 (active)
same,normalized growth,"locus YGR052W, strain FMP48, active compounds read low",0.698
same,normalized growth,"locus YGR092W, strain DBF2, active compounds read low",0.452 (active)
same,normalized growth,"locus YHR030C, strain SLT2, active compounds read low",0.577 (active)
same,normalized growth,"locus YHR079C, strain IRE1, active compounds read low",0.499 (active)
same,normalized growth,"locus YHR082C, strain KSP1, active compounds read low",0.633
same,normalized growth,"locus YHR205W, strain SCH9, active compounds read low",0.659
same,normalized growth,"locus YIL147C, strain SLN1, active compounds read low",0.929
same,normalized growth,"locus YJL095W, strain BCK1, active compounds read low",0.584
same,normalized growth,"locus YJL128C, strain PBS2, active compounds read low",0.935
same,normalized growth,"locus YJL157C, strain FAR1, active compounds read low",0.679 (active)
same,normalized growth,"locus YJR016C, strain ILV3, active compounds read low",0.925
same,normalized growth,"locus YJR066W, strain TOR1 (second series), active compounds read low",0.653
same,normalized growth,"locus YJR066W, strain TOR1, active compounds read low",0.604
same,normalized growth,"locus YKL048C, strain ELM1, active compounds read low",0.816
same,normalized growth,"locus YKL067W, strain YNK1, active compounds read low",0.704 (active)
same,normalized growth,"locus YKL101W, strain HSL1, active compounds read low",0.762
same,normalized growth,"locus YKL193C, strain SDS22, active compounds read low",0.919
same,normalized growth,"locus YKL203C, strain TOR2, active compounds read low",0.697 (active)
same,normalized growth,"locus YLR113W, strain HOG1, active compounds read low",0.458 (active)
same,normalized growth,"locus YLR133W, strain CKI1, active compounds read low",0.742
same,normalized growth,"locus YLR403W, strain SFP1, active compounds read low",0.569 (active)
same,normalized growth,"locus YML070W, strain DAK1, active compounds read low",0.644 (active)
same,normalized growth,"locus YMR001C, strain CDC5, active compounds read low",0.935
same,normalized growth,"locus YMR205C, strain PFK2 (second series), active compounds read low",0.747 (active)
same,normalized growth,"locus YMR277W, strain FCP1, active compounds read low",0.932
same,normalized growth,"locus YNL006W, strain LST8, active compounds read low",0.936
same,normalized growth,"locus YNL020C, strain ARK1, active compounds read low",0.727
same,normalized growth,"locus YNL161W, strain CBK1, active compounds read low",0.934
same,normalized growth,"locus YNL183C, strain NPR1, active compounds read low",0.544 (active)
same,normalized growth,"locus YNL207W, strain RIO2, active compounds read low",0.927
same,normalized growth,"locus YNL222W, strain SSU72, active compounds read low",0.933
same,normalized growth,"locus YNL307C, strain MCK1 (second series), active compounds read low",0.599 (active)
same,normalized growth,"locus YOL078W, strain AVO1, active compounds read low",0.923
same,normalized growth,"locus YOL136C, strain PFK27, active compounds read low",0.648 (active)
same,normalized growth,"locus YOR061W, strain CKA2, active compounds read low",0.719
same,normalized growth,"locus YOR119C, strain RIO1, active compounds read low",0.746
same,normalized growth,"locus YOR231W, strain MKK1, active compounds read low",0.585
same,normalized growth,"locus YOR329C, strain SCD5, active compounds read low",0.929
same,normalized growth,"locus YPL031C, strain PHO85, active compounds read low",0.564 (active)
same,normalized growth,"locus YPL153C, strain RAD53, active compounds read low",0.588 (active)
same,normalized growth,"locus YPL204W, strain HRR25, active compounds read low",0.567 (active)
same,normalized growth,"locus YPL209C, strain IPL1, active compounds read low",0.935
same,normalized growth,"locus YPL256C, strain CLN2, active compounds read low",0.627 (active)
same,normalized growth,"locus YPR025C, strain CCL1, active compounds read low",0.936
same,normalized growth,"locus YPR106W, strain ISR1, active compounds read low",0.927
same,normalized growth,"locus YPR111W, strain DBF20, active compounds read low",0.96
same,normalized growth,"strain NNK1, active compounds read low",0.936
same,normalized growth,"strain TSCII, active compounds read low",0.913
C[N+](C)(C)CC#CCOC(=O)Nc1cccc(Cl)c1,normalized growth,[1],0.998
same,normalized growth,[2],0.987
same,normalized growth,[3],0.99
same,normalized growth,[4],0.952
same,normalized growth,"locus YMR263W, strain SAP30, active compounds read low",0.953
same,normalized growth,[5],0.985
same,normalized growth,"locus YNL128W, strain TEP1, active compounds read low",0.966
same,normalized growth,"locus YNL153C, strain GIM3, active compounds read low",0.998
same,normalized growth,[6],0.984
same,normalized growth,[7],0.973
same,normalized growth,[8],0.993
same,normalized growth,[9],0.954
same,normalized growth,[10],0.998

# Source: PubChem BioAssay AID1159580 (chemical genetic matrix, 2015)
